# Source: PubChem BioAssay (Tox21)
# Records with an inconclusive call do not appear. Entries that show only a call come without a potency. A number with no mark means an inactive call. Calls of active or inactive are those of the source. Unless noted, calls follow the shape of the dose curve; as a rule, active = well fitted curve in the direction sought with a large enough effect in the repeat runs; inconclusive = weak or mixed curves; inactive = no such curve, though single readings can be large; an effect the other way counts as inactive or inconclusive.
# How the values were obtained:
# [1] = qHTS assay to identify aromatase inhibitors - cell viability counter screen (AID 743084);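 also: cells stimulated with testosterone during compound exposure; nearly all actives have a fitted effect of over 55% in size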
# [2] = biological target: Aryl hydrocarbon receptor (Homo sapiens) (UniProt P35869); test: qHTS assay to identify small molecule that activate the aryl hydrocarbon receptor (AhR) signaling pathway (AID 743085); also: nearly all actives have a fitted effect of over 15% in size; also: potency is read from the fitted curve at half-maximal effect;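 as to activation: HG2L7.5c1 human HepG2 liver cells with stably integrated DRE-driven firefly reporter; series mostly up to about 70 µM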
# How it was run: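 Steps: seed HepG2-AhR-luc cells; allow 5 h at 37C; pin-transfer test compound or vehicle; incubate 24 h at 37C; add viability dye (30 min, 37C) and read fluorescence; add luciferase substrate (30 min, RT) and read luminescence.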
# [3] = qHTS assay to identify small molecule that activate the aryl hydrocarbon receptor (AhR) signaling pathway - cell viability counter screen (AID 743086);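 also: HepG2 liver cells carrying the AhR DRE luciferase reporter; series mostly up to about 70 µM; nearly all actives have a fitted effect of over 45% in size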
# How it was run: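 HepG2-AhR-luc (HG2L7.5c1) cells, 4000/well, were preincubated 5 h at 37C, exposed to compound in qHTS format for 24 hr at 37C, then given CellTiter-Fluor for 30 min; viability was read as fluorescence in the reporter wells.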
# [4] = biological target: Peroxisome proliferator-activated receptor gamma (Homo sapiens) (UniProt P37231); test: qHTS assay to identify small molecule agonists of the peroxisome proliferator-activated receptor gamma (PPARg) signaling pathway (AID 743094; active = well fitted activation curve with a large enough effect in the signal ratio in the repeat runs, not every such curve was filed as active; the % refers to the signal ratio)
# How it was run: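 GeneBLAzer PPARg UAS-bla HEK293H cells were plated, rested 5 h, then exposed to compounds for 17 h at 37C. Beta-lactamase activity was read by LiveBLAzer B/G FRET substrate fluorescence after 1 h at room temperature.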
# [5] = biological target: Peroxisome proliferator-activated receptor gamma (Homo sapiens) (UniProt P37231); test: qHTS assay to identify small molecule antagonists of the peroxisome proliferator-activated receptor gamma (PPARg) signaling pathway (AID 743191; calls by dose curve; also: series mostly up to about 63 µM; nearly all actives have a fitted effect of over 30% in size)
# How it was run: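 GeneBLAzer PPARg UAS-bla HEK293H cells carrying a UAS-driven beta-lactamase reporter were plated at 3000 cells/well, preincubated 5 h at 37C, then given compound for 17 h at 37C; LiveBLAzer B/G FRET substrate was read after 1 h at room temperature.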
# [6] = qHTS assay to identify small molecule antagonists of the peroxisome proliferator-activated receptor gamma (PPARg) signaling pathway - cell viability counter screen (AID 743194); also: nearly all actives have a fitted effect of over 55% in size
# How it was run: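 PPARg-UAS-bla HEK293H cells were plated, rested 5 h at 37 C, then treated with compounds plus rosiglitazone (50 nM final) for 17 h at 37 C; viability was then read by CellTiter-Glo luminescence after 30 min at room temperature.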
# [7] = qHTS assay for small molecule agonists of the antioxidant response element (ARE) signaling pathway (AID 743202; active = well fitted activation curve with a large enough effect in the signal ratio in the repeat runs, not every such curve was filed as active; the % refers to the signal ratio; also: potency is read from the fitted curve at half-maximal effect)
# How it was run: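 Compounds delivered in DMSO to ARE-bla HepG2 cells (2,000 cells/well, pre-incubated 5 h) and left 16 h at 37 C. LiveBLAzer B/G FRET substrate then added for 2 h at RT before fluorescence reading.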
# [8] = qHTS assay for small molecule agonists of the antioxidant response element (ARE) signaling pathway - cell viability counter screen (AID 743203; calls by dose curve; also: nearly all actives have a fitted effect of over 55% in size)
# How it was run: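 ARE-bla HepG2 cells were plated, rested 5 h at 37C/5% CO2, then exposed to compounds in DMSO for 16 h. Viability was read as CellTiter-Glo luminescence after 30 min at room temperature, in the same wells as the ARE screen.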
# [9] = qHTS assay for small molecule activators of the heat shock response signaling pathway - cell viability counter screen (AID 743209); also: nearly all actives have a fitted effect of over 50% in size
# How it was run: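 HSE-bla HeLa cells plated overnight, then exposed to Tox21 compounds (23 nL in DMSO) for 5 h at 37 C. After the bla reporter read, CellTiter-Glo was added in the same wells and luminescence read after 30 min at room temperature.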
# [10] = qHTS assay for small molecule activators of the heat shock response signaling pathway (AID 743210; active = well fitted activation curve with a large enough effect in the signal ratio in the repeat runs, with a control signal flat, not every such curve was filed as active; the % refers to the signal ratio;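 also: HeLa cells with beta-lactamase reporter driven by heat shock elements; series mostly up to about 63 µM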)
# How it was run: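 Reporter gene assay: HeLa cells stably bearing an HSE-bla construct, compound treatment 5 h at 37 C, LiveBLAzer substrate 2.5 h at RT, fluorescence intensity.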
# Sequence of Peroxisome proliferator-activated receptor gamma (Homo sapiens) (P37231 whole entry, looked up): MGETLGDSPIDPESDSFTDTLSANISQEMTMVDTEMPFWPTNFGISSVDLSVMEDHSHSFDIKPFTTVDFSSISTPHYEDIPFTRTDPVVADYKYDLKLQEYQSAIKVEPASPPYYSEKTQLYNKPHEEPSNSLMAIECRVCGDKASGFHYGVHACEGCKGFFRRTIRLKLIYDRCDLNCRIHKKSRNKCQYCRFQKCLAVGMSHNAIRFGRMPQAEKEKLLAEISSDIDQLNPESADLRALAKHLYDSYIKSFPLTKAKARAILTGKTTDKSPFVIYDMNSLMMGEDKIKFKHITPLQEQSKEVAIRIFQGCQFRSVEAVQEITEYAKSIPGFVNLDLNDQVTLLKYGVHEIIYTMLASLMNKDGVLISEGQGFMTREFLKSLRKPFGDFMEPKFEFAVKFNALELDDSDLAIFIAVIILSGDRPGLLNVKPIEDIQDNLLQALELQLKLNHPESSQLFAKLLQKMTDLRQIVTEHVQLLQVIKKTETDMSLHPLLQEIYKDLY
# Sequence of Aryl hydrocarbon receptor (Homo sapiens) (P35869 whole entry, looked up): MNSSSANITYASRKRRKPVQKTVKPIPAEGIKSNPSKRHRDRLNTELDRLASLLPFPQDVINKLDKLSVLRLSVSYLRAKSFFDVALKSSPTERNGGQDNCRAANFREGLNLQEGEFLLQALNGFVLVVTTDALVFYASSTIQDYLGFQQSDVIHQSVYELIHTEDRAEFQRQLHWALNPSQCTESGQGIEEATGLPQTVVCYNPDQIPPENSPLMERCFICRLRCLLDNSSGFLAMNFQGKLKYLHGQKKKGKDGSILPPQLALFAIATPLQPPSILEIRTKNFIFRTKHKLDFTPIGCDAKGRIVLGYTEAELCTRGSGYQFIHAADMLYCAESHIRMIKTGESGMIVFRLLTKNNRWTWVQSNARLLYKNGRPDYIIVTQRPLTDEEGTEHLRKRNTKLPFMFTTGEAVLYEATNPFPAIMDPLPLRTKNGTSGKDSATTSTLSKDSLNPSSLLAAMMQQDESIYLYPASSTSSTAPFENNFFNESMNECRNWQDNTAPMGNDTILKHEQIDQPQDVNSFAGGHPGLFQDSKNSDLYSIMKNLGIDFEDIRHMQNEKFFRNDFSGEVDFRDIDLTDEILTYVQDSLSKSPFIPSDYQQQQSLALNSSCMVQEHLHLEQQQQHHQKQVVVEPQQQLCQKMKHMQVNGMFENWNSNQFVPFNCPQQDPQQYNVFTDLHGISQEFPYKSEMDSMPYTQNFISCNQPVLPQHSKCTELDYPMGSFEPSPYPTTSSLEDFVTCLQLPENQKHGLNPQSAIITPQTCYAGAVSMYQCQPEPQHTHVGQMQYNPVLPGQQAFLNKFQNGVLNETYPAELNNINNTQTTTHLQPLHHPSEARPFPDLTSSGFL
Structure (SMILES),Potency [1],Potency [2],Potency [3],Potency [4],Potency [5],Potency [6],Potency [7],Potency [8],Potency [9],outcome [10]
C1=Cc2ccccc2C1,inactive,27.3 µM (active),inactive,inactive,inactive,inactive,inactive,inactive,inactive,inactive
CN1CCC[C@@H]1c1cccnc1,inactive,inactive,inactive,inactive,inactive,inactive,inactive,inactive,inactive,–
CCCCCCCCCCCCCCC1CO1 (centres undefined),inactive,inactive,inactive,inactive,inactive,inactive,inactive,inactive,–,–
Cc1ccc(C)o1,inactive,inactive,inactive,inactive,inactive,inactive,inactive,inactive,inactive,inactive
CC(C)(C)c1cc(CO)cc(C(C)(C)C)c1O,inactive,inactive,inactive,inactive,inactive,inactive,31.2 µM (active),inactive,inactive,inactive
Nc1nc(N)c(-c2ccccc2)s1,inactive,inactive,inactive,inactive,inactive,inactive,inactive,inactive,inactive,inactive
CCCCc1cc2ccccc2c(OCCN(C)C)n1,inactive,inactive,inactive,inactive,inactive,inactive,inactive,inactive,inactive,inactive
C=C(C)C(=O)OCCOc1ccccc1,inactive,inactive,inactive,inactive,inactive,inactive,inactive,inactive,inactive,–
CC(=O)OC/C=C/c1ccccc1,inactive,inactive,inactive,inactive,inactive,inactive,inactive,inactive,inactive,inactive
Cc1ccc(C(=O)C(C)CN2CCCCC2)cc1 (centres undefined),inactive,inactive,inactive,inactive,inactive,inactive,23.7 µM (active),inactive,inactive,–
OCC1CC2CC1C1CCC(CO)C21 (centres undefined),inactive,inactive,inactive,inactive,inactive,inactive,inactive,inactive,inactive,inactive
CCCCC(CC)(CO)CO,inactive,inactive,inactive,inactive,inactive,inactive,inactive,inactive,inactive,inactive
CC(C)NCC(O)COc1ccc(CC(N)=O)cc1 (centres undefined),inactive,inactive,inactive,inactive,inactive,inactive,inactive,inactive,inactive,inactive
O=C1CCCCCO1,inactive,inactive,inactive,inactive,inactive,inactive,inactive,inactive,inactive,–
CCCCCCCCCCCCCCCBr,inactive,inactive,inactive,inactive,inactive,inactive,inactive,inactive,inactive,inactive
CCN1CCC[C@H]1CNC(=O)c1c(OC)ccc(Br)c1OC,inactive,inactive,inactive,inactive,inactive,inactive,inactive,inactive,inactive,inactive
CC(C)(C)C1CCCCC1O (centres undefined),inactive,inactive,inactive,inactive,inactive,inactive,inactive,–,inactive,–
CCCCCCCCC(CO)CCCCCC (centres undefined),inactive,inactive,inactive,inactive,inactive,inactive,inactive,inactive,inactive,–
CC(=O)NCCCS(=O)(=O)O,inactive,inactive,inactive,inactive,inactive,inactive,26.5 µM (active),inactive,inactive,inactive
O=c1[nH]cnc2ccccc12,inactive,inactive,inactive,inactive,inactive,inactive,inactive,inactive,inactive,inactive
CNS(=O)(=O)Cc1ccc2[nH]cc(CCN(C)C)c2c1,inactive,inactive,inactive,inactive,inactive,inactive,inactive,inactive,inactive,inactive
C=CCCCCCC,inactive,inactive,inactive,inactive,inactive,inactive,inactive,inactive,inactive,–
O=C(O)/C=C/c1cnc[nH]1,inactive,inactive,inactive,inactive,inactive,inactive,inactive,inactive,inactive,inactive
CC(C)c1ccccc1C(C)C,inactive,inactive,inactive,inactive,inactive,inactive,inactive,inactive,inactive,–
N#CCc1cccc(C(F)(F)F)c1,inactive,inactive,inactive,inactive,inactive,inactive,inactive,inactive,inactive,inactive
